Measurements: PubChem BioAssay (Tox21)
Inconclusive results are not listed. The source made the active and inactive calls. Unless noted, calls come from the whole dose curve; as a rule, active = well fitted curve in the direction sought with a large enough effect in the repeat runs; inconclusive = weak or mixed curves; inactive = no such curve, though single readings can be large; an effect the other way counts as inactive or inconclusive.

Key:
[1] = qHTS RealTime-Glo MT Cell Viability Assay in HEK293 cells - 0 hour (AID 1224880); note: top concentration of the series differs between compounds; nearly all actives have a fitted effect of over 45% in size
Outline: (§1)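 Kinetic, non-lysing viability readout. Seed HEK293 (600/well) with reagent, incubate 5 h at 37 C/5% CO2, pin 23 nL compound in DMSO, incubate at 37 C, read luminescence at 0, 8, 16, 24, 32, 40 h.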

[2] = A CellTox Green Cytotoxicity Assay to monitor cytotoxicity in HEK293 cells - 32 hour (AID 1224881); note: nearly all actives have a fitted effect of over 40% in size
Outline: (§2)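 Real-time, in one plate: 600 HEK293 cells/well with dead-cell DNA dye, pinned compound after 5 h, 37 C incubation over 40 h; viable cells give no appreciable fluorescence.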

[3] = A CellTox Green Cytotoxicity Assay to monitor cytotoxicity in HepG2 cells - 0 hour (AID 1224882); note: nearly all actives have a fitted effect of over 35% in size
Outline: (§3)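 Cytotoxicity was tracked as dead-cell DNA fluorescence in HepG2 cells treated with test compounds at 37 C; each time-point value comes from one kinetic series spanning 0, 8, 16, 24, 32 and 40 h.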

[4] = A CellTox Green Cytotoxicity Assay to monitor cytotoxicity in HEK293 cells - 8 hour (AID 1224884); note: nearly all actives have a fitted effect of over 35% in size
Outline: as §2

[5] = qHTS RealTime-Glo MT Cell Viability Assay in HepG2 cells - 16 hour (AID 1224885); note: nearly all actives have a fitted effect of over 50% in size
Outline: (§4)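 Viability was tracked continuously by NanoLuc luminescence from prosubstrate reduced by living HepG2 cells, at successive time points over 40 h of compound exposure. Cells with reagent were preincubated 5 h at 37 °C before compound addition.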

[6] = qHTS RealTime-Glo MT Cell Viability Assay in HEK293 cells - 24 hour (AID 1224886); note: nearly all actives have a fitted effect of over 50% in size; note: potency is the fitted concentration of half-maximal effect
Outline: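 Viability tracked continuously by luminescence as live cells reduce a prosubstrate for NanoLuc; HEK293 cells preincubated 5 h, compound-treated at 37 C, and read at 0, 8, 16, 24, 32 and 40 h.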

[7] = qHTS RealTime-Glo MT Cell Viability Assay in HEK293 cells - 8 hour (AID 1224887); note: nearly all actives have a fitted effect of over 50% in size; note: potency is the fitted concentration of half-maximal effect
Outline: as §1

[8] = A CellTox Green Cytotoxicity Assay to monitor cytotoxicity in HEK293 cells - 16 hour (AID 1224888); note: nearly all actives have a fitted effect of over 35% in size
Outline: as §2

[9] = qHTS RealTime-Glo MT Cell Viability Assay in HepG2 cells - 0 hour (AID 1224889); note: nearly all actives have a fitted effect of over 50% in size
Outline: as §4

[10] = A CellTox Green Cytotoxicity Assay to monitor cytotoxicity in HepG2 cells - 8 hour (AID 1224890); note: nearly all actives have a fitted effect of over 45% in size
Outline: as §3

[11] = qHTS assay to identify small molecule antagonists of the estrogen receptor alpha (ER-alpha) signaling pathway using the BG1 cell line in the presence of 0.1 nM 17-beta-estradiol - cell viability counter screen (AID 1259241); note: nearly all actives have a fitted effect of over 40% in size
Outline: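 Cells were plated and left 24 hr, compounds in DMSO were pinned in, 17beta-estradiol was added to 0.1 nM final, and after 22 hr CellTiter-Fluor reagent was added for 30 min before fluorescence was read.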

[12] = qHTS assay to identify small molecule antagonists of the androgen receptor (AR) signaling pathway using the MDA cell line in the presence of 0.5 nM R1881 - cell viability counter screen (AID 1259242); note: nearly all actives have a fitted effect of over 45% in size
Outline: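 Cells seeded at 3,000/well and allowed 5 hr at 37C, 0% CO2 before compound transfer and R1881 (0.5 nM final) addition; 16 hr later, live-cell protease fluorescence indicated cytotoxicity.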

[13] = molecular target: Androgen receptor (Homo sapiens) (UniProt P10275); assay: qHTS assay to identify small molecule antagonists of the androgen receptor (AR) signaling pathway using the MDA cell line in the presence of 0.5 nM R1881 (AID 1259243); note: nearly all actives have a fitted effect of over 50% in size; note: potency is the fitted concentration of half-maximal effect
Outline: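 Luminescence from an AR/GR-responsive MMTV-luciferase construct in MDA-kb2 breast carcinoma cells, read 30 min after ONE-Glo, following 16 hr co-treatment with compounds and 0.5 nM R1881.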

[14] = molecular target: Estrogen receptor (Homo sapiens) (UniProt P03372); assay: qHTS assay to identify small molecule antagonists of the estrogen receptor alpha (ER-alpha) signaling pathway using the BG1 cell line in the presence of 0.1 nM 17-beta-estradiol (AID 1259244); note: nearly all actives have a fitted effect of over 50% in size; note: potency is the fitted concentration of half-maximal effect
Outline: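 Luciferase signal from VM7Luc4E2 ERE-reporter cells, co-dosed with test compound and 0.1 nM final 17beta-estradiol for 22 h, read with ONE-Glo.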

[15] = qHTS assay to identify small molecule HDAC inhibitors (AID 1259364); note: potency is the fitted concentration of half-maximal effect;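 note: wild-type HCT-116 cells with endogenous class I/II HDAC activity; nearly all actives have a fitted effect of over 45% in size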
Outline: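 HCT-116 wt cells, 1,500/well, overnight attach. Compounds (DMSO) 2 h, 37 °C. HDAC-Glo I/II, 30 min RT. Luminescence.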

[16] = qHTS assay to identify small molecule HDAC inhibitors - cell viability counter screen (AID 1259365)
Outline: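 Counter screen in wild-type HCT-116 cells: compounds dissolved in DMSO are pin-transferred onto overnight-plated cells and left 2hr at 37C. ATP-based CellTiter-Glo luminescence then measures viable cells.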

[17] = qHTS assay to identify small molecule agonists of the sonic hedgehog signaling (Shh) pathway - cell viability counter screen (AID 1259366); note: nearly all actives have a fitted effect of over 50% in size; note: potency is the fitted concentration of half-maximal effect
Outline: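 Cells are plated at 2,000 per well and left 4hr at 37C, 5% CO2 before compound addition. After 23hr of treatment, CellTiter-Fluor reagent is added for 1hr at 37C and fluorescence is measured.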

[18] = qHTS assay to identify small molecule antagonists of the sonic hedgehog signaling (Shh) pathway - cell viability counter screen (AID 1259367); note: nearly all actives have a fitted effect of over 55% in size; note: potency is the fitted concentration of half-maximal effect
Outline: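 Viability was read by CellTiter-Fluor fluorescence in the same wells, reagent added 23 hr into compound treatment and incubated 1 hr at 37C. The 3T3 Gli1-Luc reporter cells (2,000/well) received conditioned medium after compound and ran 24 hr.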

[19] = A CellTox Green Cytotoxicity Assay to monitor cytotoxicity in HepG2 cells - 32 hour (AID 1224883); note: nearly all actives have a fitted effect of over 50% in size
Outline: as §3

[20] = qHTS assay to identify small molecule phospholipidosis (PLD) inducers (AID 1259344; active = well fitted curve in the direction sought with a large enough effect; an effect the other way counts as inactive or inconclusive)
Outline: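 Phospholipid accumulation was scored by imaging: fixed, Hoechst-counterstained HepG2 cells stained with LipidTOX Red after 24 h compound exposure at 37 C. Read-outs were pit count and pit intensity per well or per cell, with amiodarone and DMSO controls.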

Measured: Potency

Sequence of Androgen receptor (Homo sapiens) (P10275 whole entry, looked up): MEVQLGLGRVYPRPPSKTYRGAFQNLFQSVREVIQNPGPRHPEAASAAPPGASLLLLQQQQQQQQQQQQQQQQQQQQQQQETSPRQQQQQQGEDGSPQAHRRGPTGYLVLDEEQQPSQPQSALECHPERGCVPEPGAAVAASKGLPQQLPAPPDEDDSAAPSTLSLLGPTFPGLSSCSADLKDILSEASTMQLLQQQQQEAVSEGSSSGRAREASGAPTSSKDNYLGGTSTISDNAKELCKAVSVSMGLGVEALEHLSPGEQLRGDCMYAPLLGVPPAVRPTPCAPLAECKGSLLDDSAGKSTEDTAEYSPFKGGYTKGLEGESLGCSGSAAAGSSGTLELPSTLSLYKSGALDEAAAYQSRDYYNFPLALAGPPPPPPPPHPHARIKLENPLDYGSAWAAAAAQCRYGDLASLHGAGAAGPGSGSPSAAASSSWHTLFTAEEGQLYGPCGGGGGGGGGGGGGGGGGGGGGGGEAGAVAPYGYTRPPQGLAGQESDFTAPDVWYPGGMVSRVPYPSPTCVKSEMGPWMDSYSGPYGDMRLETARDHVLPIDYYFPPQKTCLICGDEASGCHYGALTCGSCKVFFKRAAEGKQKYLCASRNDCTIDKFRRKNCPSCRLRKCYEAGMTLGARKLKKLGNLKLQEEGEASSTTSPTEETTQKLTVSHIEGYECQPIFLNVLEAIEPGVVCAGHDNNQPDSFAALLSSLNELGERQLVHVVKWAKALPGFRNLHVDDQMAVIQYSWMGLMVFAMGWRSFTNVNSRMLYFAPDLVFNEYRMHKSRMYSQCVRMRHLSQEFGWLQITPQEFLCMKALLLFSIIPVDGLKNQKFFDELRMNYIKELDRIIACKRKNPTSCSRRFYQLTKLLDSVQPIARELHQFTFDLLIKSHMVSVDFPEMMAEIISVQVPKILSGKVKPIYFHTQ
Sequence of Estrogen receptor (Homo sapiens) (P03372 whole entry, looked up): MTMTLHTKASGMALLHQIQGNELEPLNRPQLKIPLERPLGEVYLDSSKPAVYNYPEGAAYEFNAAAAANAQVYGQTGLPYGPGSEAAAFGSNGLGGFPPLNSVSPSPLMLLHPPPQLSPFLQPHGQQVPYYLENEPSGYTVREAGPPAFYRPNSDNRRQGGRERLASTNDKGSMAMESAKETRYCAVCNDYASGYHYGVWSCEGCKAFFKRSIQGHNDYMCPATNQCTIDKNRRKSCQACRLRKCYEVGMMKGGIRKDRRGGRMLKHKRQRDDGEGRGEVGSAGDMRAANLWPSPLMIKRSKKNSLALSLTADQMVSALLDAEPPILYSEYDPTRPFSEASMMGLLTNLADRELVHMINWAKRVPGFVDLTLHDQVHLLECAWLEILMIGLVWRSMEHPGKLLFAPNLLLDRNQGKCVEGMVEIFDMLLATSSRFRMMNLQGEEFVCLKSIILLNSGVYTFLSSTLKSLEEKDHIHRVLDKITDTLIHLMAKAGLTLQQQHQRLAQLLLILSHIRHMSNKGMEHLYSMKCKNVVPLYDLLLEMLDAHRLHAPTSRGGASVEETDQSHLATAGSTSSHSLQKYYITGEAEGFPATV

CC(C)(C)c1cccc(O)c1
not listed: [19] | [20]
inactive: all other assays above

Cc1cn([C@@H]2O[C@H](CO)[C@@H](O)[C@@H]2F)c(=O)[nH]c1=O
not listed: [13] | [14] | [19] | [20]
inactive: all other assays above

NCCCN1CCN(CCCN)CC1
not listed: [15] | [17] | [19] | [20]
inactive: all other assays above

COc1ccccc1N1CCN(CCCNc2cc(=O)n(C)c(=O)n2C)CC1
not listed: [5] | [6] | [7] | [10] | [13]
inactive: all other assays above

O=C(O[C@@H](C(=O)O)[C@@H](OC(=O)c1ccccc1)C(=O)O)c1ccccc1
not listed: [13] | [14] | [19] | [20]
inactive: all other assays above

C[C@]12CCC(=O)C=C1CC[C@@H]1[C@@H]2CC[C@@]2(C)[C@H]1CC[C@]2(O)C(=O)CO
not listed: [5] | [6] | [9] | [13]
inactive: all other assays above

CCOc1ccc2nc(N)sc2c1
active: [15] 24.1 µM
not listed: [13] | [19] | [20]
inactive: all other assays above

CCOC(=O)NCCC[Si](OCC)(OCC)OCC
not listed: [13] | [15] | [19] | [20]
inactive: all other assays above

CCCCNCCCC
not listed: [13] | [14] | [19] | [20]
inactive: all other assays above

Cc1nc(-c2ccccn2)ncc1C(=O)Nn1cc(C)c2cc(F)ccc21
active: [6] 1.55 µM | [7] 1.95 µM
not listed: [5] | [9] | [13] | [14] | [20]
inactive: all other assays above

FC(F)(F)C(Cl)(Cl)Cl
not listed: [13] | [19] | [20]
inactive: all other assays above

ClC(Cl)Cl
active: [18] 42.9 µM
not listed: [13] | [14] | [17] | [19]
inactive: all other assays above

CCOc1ccccc1N
active: [14] 30.4 µM
not listed: [5] | [6] | [9] | [10] | [12] | [13] | [20]
inactive: all other assays above

CC(=O)OC(C)OC(C)=O
not listed: [14] | [19] | [20]
inactive: all other assays above

CCCOc1ccc2c(c1)CC[C@@H]1[C@@H]2CC[C@]2(C)C(OC)CC[C@@H]12 (some centres undefined)
active: [13] 13.3 µM
not listed: [5] | [9] | [20]
inactive: all other assays above

CCCNC(C)(C)COC(=O)c1ccccc1
not listed: [5] | [9] | [10] | [13]
inactive: all other assays above

CCCCCCCOC(=O)CCC
not listed: [4] | [13] | [15] | [20]
inactive: all other assays above

CCCS(=O)c1ccc2nc(NC(=O)OC)[nH]c2c1 (centres undefined)
active: [15] 5.96 µM
not listed: [11] | [14] | [19] | [20]
inactive: all other assays above

CCOC(=O)C1CC(=O)C(=C(O)C2CC2)C(=O)C1 (centres undefined)
not listed: [4] | [10] | [13] | [20]
inactive: all other assays above

CCCCCCCCCC#N
active: [18] 60.8 µM
not listed: [5] | [9] | [13] | [14] | [17] | [20]
inactive: all other assays above

CCOC(=O)[C@H](CCc1ccccc1)N[C@@H](C)C(=O)N1Cc2cc(OC)c(OC)cc2C[C@H]1C(=O)O
not listed: [13] | [19]
inactive: all other assays above

CC(C)C(=O)OCC(C)(C)C(O)C(C)C (centres undefined)
not listed: [13] | [19] | [20]
inactive: all other assays above

CC(=O)N(CC(O)CN(C(C)=O)c1c(I)c(C(=O)NCC(O)CO)c(I)c(C(=O)NCC(O)CO)c1I)c1c(I)c(C(=O)NCC(O)CO)c(I)c(C(=O)NCC(O)CO)c1I (centres undefined)
not listed: [13] | [19]
inactive: all other assays above

OCc1c2ccccc2cc2ccccc12
not listed: [5] | [6] | [7] | [13] | [20]
inactive: all other assays above

NCCC(O)(P(=O)(O)O)P(=O)(O)O
not listed: [13] | [14] | [19]
inactive: all other assays above

CCN(CC)CCNC(=O)COc1ccc(Cl)cc1
not listed: [13] | [19]
inactive: all other assays above

COc1cc(C)ccc1C(C)C
not listed: [5] | [9] | [13] | [15] | [20]
inactive: all other assays above

CCCNC(C)C(=O)Nc1c(C)csc1C(=O)OC (centres undefined)
not listed: [13] | [19]
inactive: all other assays above

OCCN1CCN(CCO)CC1
not listed: [13] | [14] | [19] | [20]
inactive: all other assays above

CCCCCCn1c(=O)c2c(ncn2C)n(C)c1=O
not listed: [5] | [9] | [10] | [20]
inactive: all other assays above

CN(CC1(C)CCCO1)S(=O)(=O)c1ccc(Cl)c(S(N)(=O)=O)c1 (centres undefined)
not listed: [13] | [14] | [19] | [20]
inactive: all other assays above

CCN(O)CC
active: [15] 26.7 µM | [17] 30 µM | [18] 21.2 µM
not listed: [13] | [14] | [19] | [20]
inactive: all other assays above
